These results are taken from PubChem BioAssay (Tox21).

Assay [1] can be described thus: qHTS assay to identify small molecule antagonists of the retinoid acid receptor (RAR) signaling pathway - cell viability counter screen (AID 1159551). Note: nearly all actives have a fitted effect of over 35% in size. Note: potency is the fitted concentration of half-maximal effect. The gist of the method:
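C3RL4 RARE-luciferase line; cpds + retinol 1 uM final, 6 h, 37 C/5% CO2; CellTiter-Glo ATP luminescence, 30 min RT.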

A short description of assay [2]: qHTS assay to identify small molecule agonists of the RXR signaling pathway - cell viability counter screen (AID 1159529). Note: nearly all actives have a fitted effect of over 50% in size. Note: potency is the fitted concentration of half-maximal effect. Put shortly: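 HEK 293T RXRa-bla cells, 2% CS-FBS; 5 h settle; cpd 16 h 37 C, 5% CO2; CellTiter-Glo 30 min RT, luminescence. Tetraoctyl ammonium bromide as positive control.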
A general note: Quantitative high-throughput screening tests each substance at several concentrations.

Assay [3] is described as follows: qHTS assay to identify small molecule agonists of the retinoic acid receptor (RAR) signaling pathway (AID 1159553). Note: potency is the fitted concentration of half-maximal effect. The gist of the method:
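RARE-luc C3RL4 cells; overnight attachment 37 C/5% CO2; compound (DMSO) 6 hr; luciferase reagent, 30 min RT; luminescence read-out.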

Assay [4] can be described thus: qHTS assay to identify small molecule antagonists of the estrogen related receptor (ERR) signaling pathway - cell viability counter screen (AID 1224818). Note: series mostly up to about 46 µM. The gist of the method:
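Fluorescence from CellTiter-Fluor, read 30 min after reagent addition at 37 C, measured viability of ERR cells exposed to compounds for 17.5 h. Cells had settled 6 h before dosing.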

Assay [5] in a line: qHTS assay to identify small molecule agonists of the estrogen related receptor (ERR) signaling pathway (AID 1224820). Put shortly: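 An ERR cell line provided by NTP was seeded at 2,000 cells per well and allowed to settle for 6 h before compounds in DMSO were added. After 18 h at 37 C, luciferase activity was measured by One-Glo luminescence.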
A short description of assay [6]: qHTS assay to identify small molecule antagonists of the estrogen related receptor signaling pathway with the pleiotropic PPARgamma coactivator (PGC) cell viability counter screen (AID 1224822; note: series mostly up to about 46 µM). Put shortly: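 Fluorescence read-out of CellTiter-Fluor after 30 min at 37 C; PGC/ERR cells, 2,000 per well, had been exposed to DMSO-dissolved compounds for 17.5 h following a 6 h pre-incubation.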

A short description of assay [7]: qHTS assay to identify small molecule agonists of the estrogen related receptor signaling pathway with the pleiotropic PPARgamma coactivator (PGC) (AID 1224823). Put shortly:
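Compounds dissolved in DMSO are added by pin tool to PGC/ERR cells that have settled for 6 h, and incubation continues 18 h at 37 C. Reporter output is measured as One-Glo luminescence.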

The nature of assay [8]: qHTS assay to identify small molecule antagonists of the retinoic acid receptor (RAR) signaling pathway (AID 1159552; note: nearly all actives have a fitted effect of over 50% in size; note: potency is the fitted concentration of half-maximal effect). Put shortly: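 Cells of the C3RL4 line were seeded, incubated overnight, then dosed with compounds in DMSO followed immediately by retinol (1 uM final). Six hours later luciferase detection reagent went in; signal was measured after 30 min at RT.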
Assay [9] can be described thus: qHTS assay to identify small molecule antagonists of the estrogen related receptor (ERR) signaling pathway (AID 1224819; note: potency is the fitted concentration of half-maximal effect; nearly all actives have a fitted effect of over 50% in size). The gist of the method:
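Luminescence readout (One-Glo, 30 min, RT) of ERR cell line after 18 h compound exposure at 37 C; cells seeded 2,000/well, pre-incubated 6 h, compounds pinned from DMSO stocks.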

Assay [10] has as its system estrogen-related receptor alpha (ERRalpha) with PGC-1alpha coactivator, human. Kind of assay: qHTS assay to identify small molecule antagonists of the estrogen related receptor signaling pathway with the pleiotropic PPARgamma coactivator (PGC) (AID 1224821; calls by dose curve; note: potency is the fitted concentration of half-maximal effect; nearly all actives have a fitted effect of over 50% in size). Put shortly:
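A PGC/ERR cell line supplied by NTP is seeded, allowed 6 h at 37 C, and treated with test compounds in DMSO for 18 h. Signal is then measured as luciferase luminescence using One-Glo.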

Values joined by “and” are separate entries in the source; they are usually repeats but may differ in a detail not shown here. Equal entries are not always repeated. Records with an inconclusive call do not appear. Active and inactive are the calls of the source. Unless noted, calls come from the whole dose curve; as a rule, active = well fitted curve in the direction sought with a large enough effect in the repeat runs; inconclusive = weak or mixed curves; inactive = no such curve, though single readings can be large; an effect the other way counts as inactive or inconclusive.

With `Oc1cc(Cl)c(Cl)c(Cl)c1`, the Potency result in [1] is “inactive”.

Turning to `CC(=O)C(Cl)(Cl)Cl`, the Potency entry in [1] is “inactive”.

As to `C=CCC1=C(C)C(OC(=O)C2C(C=C(C)C)C2(C)C)CC1=O` (configuration not stated), the Potency in assay [2] was 58.3 µM (active). Also, the Potency entry in assay [3] and in assay [6] was “inactive” in each case. The call in assay [4], in [5] and in assay [7] was inactive.

On to `CC(C)CCCCCCCOP(=O)(Oc1ccccc1)Oc1ccccc1`, for which, in [1], the Potency result was “inactive”.

For the compound `CC(C)N1C(=O)N(c2ccccc2)CSC1=NC(C)(C)C`, in assay [1], the Potency entry was “inactive”.

As for `c1ccc(Nc2ccc3ccccc3c2)cc1`, the Potency is 43.4 µM (active) in assay [2]; 3.05 µM (active) and 8.63 µM (active) in [3]. Moreover, in assay [8], the Potency result was “inactive”.

For the compound `Cc1cc(C(C)(C)c2cc(C)c(O)c(C)c2)cc(C)c1O`, the figures for the Potency in [2] and in [8] were 47.4 µM (active) and 52.7 µM (active), respectively.

With `CC1(C)CC/C(=C/c2ccc(Cl)cc2)C1(O)Cn1cncn1` (configuration not stated), the Potency entry in [2], in [1] and in assay [6] was “inactive” in each case. For the same compound, the call in [4] was inactive.

For `CC(C)CC(C)Nc1ccc(Nc2ccccc2)cc1` (configuration not stated), the Potency in [2] is 54 µM (active). Moreover, the Potency result in assay [3] is “inactive”.

As to `CC[C@H](C)[C@H]1O[C@]2(C=C[C@@H]1C)C[C@@H]1C[C@@H](C/C=C(\C)[C@@H](O[C@H]3C[C@H](OC)[C@@H](O[C@H]4C[C@H](OC)[C@@H](O)[C@H](C)O4)[C@H](C)O3)[C@@H](C)/C=C/C=C3\CO[C@@H]4[C@H](O)C(C)=C[C@@H](C(=O)O1)[C@]34O)O2`, the Potency is 16.3 µM (active) in [2] and 32.2 µM (active) in assay [8].

As for `O=C(CBr)c1ccc(O)cc1`, in assay [2], the Potency entry was “inactive”. For the same compound, the Potency in assay [8] was 54.5 µM (active).

On to `O=c1[nH]c2ccccc2n1C1CCN(CCCC(c2ccc(F)cc2)c2ccc(F)cc2)CC1`, for which the Potency in [2] is 21.9 µM (active) and 23.9 µM (active); in assay [9], 11.9 µM (active); in assay [10], 16.2 µM (active). Also, the compound was classed as inactive in assay [5] and in assay [7].

As for `O=C(CCl)C(Cl)Cl`, in assay [1], the Potency result was “inactive”. Besides, the Potency in assay [8] is 15.5 µM (active).

For the compound `C=CC(=O)OCC(COC(=O)C=C)(COC(=O)C=C)COC(=O)C=C`, the Potency in assay [2] was 17.4 µM (active); in assay [8], 13.7 µM (active); in assay [3] it was 1.93 µM (active).

As for `CCCCOCN(C(=O)CCl)c1c(CC)cccc1CC`, in assay [1], the Potency result is “inactive”.

`c1cc[c]([Sb]([c]2ccccc2)[c]2ccccc2)cc1`: the Potency result in assay [1] was “inactive”.

Turning to `Oc1ccc(C(=C(Cl)Cl)c2ccc(O)cc2)cc1`, the Potency result in assay [1] and in assay [8] was “inactive” throughout.

With `CCCSP(=O)(OCC)SCCC`, the Potency result in [2], in [8], in assay [3] and in assay [6] was “inactive” each time. Further, in [4], the outcome was inactive.

For `CC(=O)[O-].[Tl+]`, the Potency entry in assay [1] is “inactive”.

Take `O=S(=O)(c1ccc(Cl)cc1)c1ccc(Cl)cc1`: the Potency result in assay [2], in assay [1] and in [6] was “inactive” each time. The call in assay [4], in assay [5] and in assay [7] was inactive.

Regarding `Fc1cccc(Cl)c1CCl`, the Potency result in [1] and in [8] was “inactive” throughout.

Regarding `CCN(CC)c1c([N+](=O)[O-])cc(C(F)(F)F)c(N)c1[N+](=O)[O-]`, the Potency entry in assay [1] is “inactive”.

In the case of `CN(C)CCc1c[nH]c2cccc(O)c12`, the Potency entry in assay [1] is “inactive”.

`COc1cccc2c1C(=O)c1c(O)c3c(c(O)c1C2=O)C[C@@](O)(C(=O)CO)CC3OC1CC(N2CCOC(OC)C2)C(O)C(C)O1` (some centres not stated): in [2], the Potency entry is “inactive”. Also, the Potency in [8] was 0.106 µM (active).

On to `S=C=Nc1cccc2ccccc12`, for which the Potency entry in [1] and in assay [8] was “inactive” throughout.

For the compound `Fc1ccc(Oc2ccnc3cc(Cl)cc(Cl)c23)cc1`, the Potency result in assay [1] and in [8] was “inactive” in each case.

As for `[CH3][Hg][Cl]`, the Potency in assay [2] is 6.15 µM (active). Moreover, in assay [8], the Potency result is “inactive”.

In the case of `Cc1cc(SCc2sc(-c3ccc(C(F)(F)F)c(F)c3)nc2C)ccc1OCC(=O)O`, the Potency in assay [2] was 19.5 µM (active). Further, the Potency result in assay [8] and in assay [3] was “inactive” throughout.

With `CCCCCCCCCCCCBr`, the Potency entry in assay [1] and in assay [3] was “inactive” throughout.

Turning to `Nc1ccccc1C(=O)Oc1ccc2ccccc2c1`, the Potency result in [1] and in assay [8] was “inactive” in each case.

For the compound `ClC1=C(Cl)[C@]2(Cl)[C@@H]3[C@@H]4C[C@@H]([C@H]5O[C@@H]45)[C@@H]3[C@@]1(Cl)C2(Cl)Cl`, in assay [1], the Potency was 61.1 µM (active). Further, the call in assay [4], in assay [5] and in assay [7] was inactive. Also, the Potency result in assay [6] was “inactive”.

Regarding `COc1ccc(/C(=C/C(=O)N2CCOCC2)c2ccc(Cl)cc2)cc1OC`, the Potency entry in assay [1] and in assay [8] was “inactive” each time.

`Nc1ccccc1C(=O)OC/C=C/c1ccccc1`: the Potency entry in [1] and in assay [8] was “inactive” each time. Moreover, the Potency in assay [3] was 1.22 µM (active).

For `CNC(C)Cc1ccc2c(c1)OCO2` (configuration not stated), the Potency entry in assay [1] and in assay [8] was “inactive” each time.
